Measured values reported in a collection of fitness landscapes (doi:10.1016/j.celrep.2020.107928).
The full ranking holds about 81,000 sequences; the median of “one-hybrid fitness for binding parS DNA” is about -0.17, and the highest 2% start at about 0.51. For the sample, the highest values were picked, then their nearest neighbours and some sequences at random.

B1: Caulobacter ParB omega fusion; a variant is named by its letters at X, in order, B8GW30 (parent)
chain: MESVVVGEPGMSEGRRGLGRGLSALLGEVDAAPAQAPGEQLGGSREAPIEILQRNPDQPRRTFREEDLEDLSNSIREKGVLQPILVRPSPDTAGEYQIVAGERAWRAAQRAGLKTVPIMVRELDDLAVLEIGIIENVQRADLNVLEEALSYKVLMEKFERTQENIAQTIGKSXSHVANXMRLLXLPDEVQSYLVSGELTAXHARAIAAAADPVALAKQIIEGGLSVRETEALARKAPNLSAGKSKGGRPPRVKDTDTQALESDLSSVLGLDVSIDHRGSTGTLTITYATLEQLDDLCNRLTRGI

Variants of: B1
Test: one-hybrid fitness for binding parS DNA (scaled: cognate 1, non-cognate 0); higher = stronger binding
Details: with parS DNA site
Method in brief: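 Values were rescaled so that cognate is 1 and non-cognate is 0. Each is a fitness, the log change in a variant's read ratio to wild type from Illumina reads of plasmids before and after selection, with three replicate libraries pooled and variants under 10 reads dropped. Selection of the Caulobacter ParB libraries, four specificity codons randomised, used E. coli USO with a HIS3 reporter, site 19 bp from the promoter, on M9-minus-histidine with 0.1 mM IPTG and 5 mM 3-AT for 48 hours at 37°C.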

Variant | one-hybrid fitness for binding parS DNA
YFQT | ≤ 0.2
TWNC | ≤ 0.2
KIDC | ≤ 0.2
YREL | ≤ 0.2
QRPG | ≤ 0.2
ANRV | ≤ 0.2
RHGP | ≤ 0.2
RHSQ | ≤ 0.2
RHRP | ≤ 0.2
RHGH | ≤ 0.2
RHRG | 0.903
RHSR | ≤ 0.2
RHSG | 0.958
RHGG | 0.939
RHRH | 0.232
KVHG | ≤ 0.2
IAKA | ≤ 0.2
MESK | ≤ 0.2
TRMT | ≤ 0.2
GQVV | ≤ 0.2
AIVR | ≤ 0.2
KQMS | ≤ 0.2
GWHV | ≤ 0.2
VEGN | ≤ 0.2
TSSY | ≤ 0.2
RLCA | 0.609

Variant | one-hybrid fitness for binding parS DNA
DLDA | ≤ 0.2
RDNA | ≤ 0.2
RLDA | 0.588
RLYA | 0.607
DLCA | ≤ 0.2
DLYA | ≤ 0.2
NLCA | ≤ 0.2
RLNA | 0.62
ALYA | ≤ 0.2
NLNA | ≤ 0.2
ASVG | ≤ 0.2
YGDG | ≤ 0.2
VARP | ≤ 0.2
TRNE | ≤ 0.2
SERK | ≤ 0.2
TYPS | ≤ 0.2
QKME | ≤ 0.2
QGRS | ≤ 0.2
LGAW | ≤ 0.2
LDKA | ≤ 0.2
WVHI | ≤ 0.2
DLRA | ≤ 0.2
RLRA | 0.727
NLRA | ≤ 0.2
SEQC | ≤ 0.2
TFQR | ≤ 0.2

Variant | one-hybrid fitness for binding parS DNA
NICA | ≤ 0.2
RIPA | 0.29
RISA | 0.608
RIIA | 0.499
RIYA | 0.613
NISA | ≤ 0.2
RICA | 0.525
RILA | 0.576
HSNV | ≤ 0.2
QGKW | ≤ 0.2
YPTH | ≤ 0.2
PDPT | ≤ 0.2
YNHR | ≤ 0.2
PMSC | ≤ 0.2
NLLT | ≤ 0.2
NQHT | ≤ 0.2
WWRT | ≤ 0.2
PCFG | ≤ 0.2
YQHR | ≤ 0.2
RIGA | 0.661
RIRA | 0.672
RIQA | 0.576
RIHA | 0.574
NIRA | ≤ 0.2
RIEA | 0.451
TSST | ≤ 0.2

Variant | one-hybrid fitness for binding parS DNA
VTVI | ≤ 0.2
IMSG | ≤ 0.2
ENNW | ≤ 0.2
TFVM | ≤ 0.2
KSAC | ≤ 0.2
DWTC | ≤ 0.2
TPML | ≤ 0.2
CISV | ≤ 0.2
RIWA | 0.539
THES | ≤ 0.2
MCDC | ≤ 0.2
NYQC | ≤ 0.2
NSQY | ≤ 0.2
HMPR | ≤ 0.2
PPDT | ≤ 0.2
ARRF | ≤ 0.2
RQRP | ≤ 0.2
RQWM | 0.233
RQHG | 1.01
RQHF | 0.231
RQHK | ≤ 0.2
RQDG | 0.93
RQRG | 0.97
RQWK | ≤ 0.2
RQWG | 0.877
RQDD | ≤ 0.2

Variant | one-hybrid fitness for binding parS DNA
RQDH | ≤ 0.2
RQRH | 0.249
WATG | ≤ 0.2
TFEV | ≤ 0.2
KKQL | ≤ 0.2
VEMW | 0.21
SPRE | ≤ 0.2
VHIS | ≤ 0.2
HAND | ≤ 0.2
MQAL | ≤ 0.2
RQNM | 0.325
RQNG | 1.01
RQYD | ≤ 0.2
RQLD | ≤ 0.2
RQLG | 0.982
RQYG | 0.994
RQNF | 0.216
RQQG | 0.99
RQQN | 0.469
RQLH | ≤ 0.2
RQQH | ≤ 0.2
RQYH | ≤ 0.2
YEKG | ≤ 0.2
MTTE | ≤ 0.2
PMRC | ≤ 0.2
TKTN | ≤ 0.2

Variant | one-hybrid fitness for binding parS DNA
ESQE | ≤ 0.2
PCYG | ≤ 0.2
FVTS | ≤ 0.2
VWVK | ≤ 0.2
TAGS | ≤ 0.2
QLHQ | ≤ 0.2
GGAM | ≤ 0.2
MKCT | ≤ 0.2
RQCG | 0.97
RQSD | ≤ 0.2
RQGG | 0.945
RQCY | 0.412
RQGF | 0.234
RQSH | ≤ 0.2
RQGQ | ≤ 0.2
RQCR | ≤ 0.2
RQSG | 0.984
NETE | ≤ 0.2
YGVD | ≤ 0.2
VVSY | ≤ 0.2
LSGR | ≤ 0.2
